This is one part of a sample in which hits are shown more often than they occur.
RmlC RmlD mix: inhibitors of RmlC and RmlD coupled enzymes | 0.39% of 110,000 active | RmlC/RmlD coupled enzyme inhibition, 384-well mixture HTS | AID 1532 | inhibition, % at 5.5 µM; in the data active means inhibition above about 30%, passing the limit was not always enough
RT RNaseH block: blocks HIV-1 RNase H cleavage of RNA/DNA duplex; P04585; RT-RNase H RNA/DNA duplex cleavage, fluorescence; inhibition, % at 10 µM; 1.9% of 65,000 active; AID 565; in the data active means inhibition above about 50%
RmlCD fluor art: shows fluorescent artifact in RmlC/RmlD assay, dose-response counter-screen. calls only. shares compounds with RmlC RmlD mix. 96% of 360 active. AID 1696. RmlC/RmlD assay fluorescence artifact counter-screen; call rule not given here;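 further: compound alone with no enzyme and no substrates present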
* marks the source's active call; other numbers are inactive results; x = not tested or not shown; + = active, no number.

SMILES | RmlC RmlD mix | RT RNaseH block | RmlCD fluor art
Cc1oc2c(CN3CCCC3)c(O)ccc2c(=O)c1Oc1ccccc1Br | 64* | -3 | +
O=C1CCCc2oc3ccc(O)cc3c21 | 10 | x | x
COC(=O)\C(C(C)=O)=C(/C=C/C=C/C=C/N(C)C)N(C)C | 4 | x | x
COc1ccc(-c2cc(C(F)(F)F)n3nc(N)nc3n2)cc1 | 75* | x | +
O=C(Nc1cccc(-c2nc3ccccc3[nH]2)c1)c1cccc(NC(=O)c2ccco2)c1 | 14 | 64* | x
Cc1ccc(Nc2c(-c3ccc(C)o3)nc3cnccn23)cc1 | 12 | x | x
O=C(Nc1cccc([N+](=O)[O-])c1)C12CC3CC(C1)CC(n1cnc([N+](=O)[O-])n1)(C3)C2 | -1 | x | x
CCOc1ccc2oc(-c3ccccc3)c(C(=O)O)c2c1 | 26 | -7 | x
CN(C(=O)c1cccc(C#N)c1)c1nnc(-c2ccccn2)s1 | 36* | -15 | +
O=C(Nc1cc(C(F)(F)F)cc(C(F)(F)F)c1)c1ccc(Cn2cc(C(F)(F)F)ccc2=O)cc1 | 10 | x | x
COC(=O)C1C(=O)N2CCCSC2=C(C#N)C1c1cccs1 (stereo unspecified) | -6 | 0 | x
COc1ccc2c3c(c(=O)oc2c1OCC(N)=O)CCCC3 | 32* | -15 | +
CC(C)[C@H](NC(=O)OC(C)(C)C)c1nnc(SCC(=O)Nc2ccc(Br)cc2)o1 | -12 | -22 | x
Cc1cc(=O)oc2cc(OC(=O)CCN3C(=O)c4ccccc4C3=O)ccc12 | x | x | +
CCCCP(=O)(O)CCC(=O)O | -12 | -5 | x
O=C1NC(c2cccnc2)Nc2sc3c(c21)CCCC3 (stereo unspecified) | -4 | x | x
O=C(COc1ncnc2scc(-c3ccc(Cl)cc3)c12)NCc1ccco1 | 5 | x | x
COc1cc(OC)c(C2C(C(=O)O)c3ccccc3C(=O)N2C)cc1OC (stereo unspecified) | -7 | 1 | x
COc1ccccc1-c1nnc(N(C)C(=O)C2CCCO2)s1 (stereo unspecified) | 37* | -1 | +
Cc1cc(-n2c(=O)c(C#N)cc3c(=O)n4cccc(C)c4nc32)no1 | 47* | 1 | +
COc1ccc(C#Cc2c(-c3ccc(OC)cc3)oc3ccc(-c4ccc(OC)cc4)cc23)cc1 | + | x | +
CCCc1[nH]nc2c1C(c1ccc(OCCN3CCOCC3)c(OC)c1)C(C#N)=C(N)O2 (stereo unspecified) | -13 | 2 | x
CCN(CC)c1ccc(NC(=O)C2CCCN(S(=O)(=O)c3cccnc3)C2)c(C)c1 (stereo unspecified) | 8 | 22 | x
O=c1oc2cc(O)ccc2c2c1CCCC2 | 126* | -28 | +
COc1ccc(Oc2c(C)oc3c(CN4CCOCC4)c(O)ccc3c2=O)cc1 | 10 | x | x
SMILES | RmlC RmlD mix | RT RNaseH block | RmlCD fluor art
CN(C(=O)c1ccc(NC(=O)c2cnccn2)cc1)C1CCCCC1 | x | 5 | x
NS(=O)(=O)c1ccc(S(=O)(=O)N2CCCC2)cc1 | 7 | x | x
O=C(CCN1C(=O)c2ccccc2C1=O)Nc1ccc(F)cc1 | 2 | -6 | x
O=c1oc(-c2ccco2)nc2ccccc12 | -11 | -1 | x
CCOc1ccc(-c2cc(C(=O)O)c3ccccc3n2)cc1 | 32* | x | +
CC1(C)CC(=O)c2c(-c3cccs3)n[nH]c2C1 | 6 | -1 | x
CN(C(=O)c1cccc(C#N)c1)c1nnc(C2CCOC2)s1 (stereo unspecified) | -7 | -8 | x
COc1ccc(-c2cc3nc[nH]c(=O)c3s2)cc1 | 51* | x | +
CC(=O)Oc1ccc2c(C)cc(=O)oc2c1 | + | x | +
NC(=O)CN(c1ccccc1)C1SC(=O)N(Cc2ccccc2)C1=O (stereo unspecified) | 7 | 2 | x
Cc1c(O)c(CN2CCCCC2)cc2c3c(c(=O)oc12)CCC3 | 91* | 4 | +
O=C(O)CCCCC1SCC2NC(=O)NC21 (stereo unspecified) | 5 | x | x
Cc1ccc2nc(NC(=O)c3cccc(-c4cc5ccccc5oc4=O)c3)sc2c1 | 41* | x | +
CC/C(=N\NS(C)(=O)=O)c1ccccc1 | -89 | x | x
O=S(=O)(c1cccc(-c2cn3cccnc3n2)c1)N1CCOCC1 | 67* | 22 | +
CCOCC(=O)Nc1cc(-c2cn3cccnc3n2)ccc1C | 107* | -15 | +
COc1cc(O)oc1C=Nc1ccc(Oc2ccccc2)cc1 | -8 | x | x
CCNC(=O)CSc1ncnc2sccc12 | -4 | x | x
O=C(Nc1cccc(C(F)(F)F)c1)C12CC3CC(CC(C3)C1)C2 | -19 | x | x
CCCCCSc1nc2c(c(=O)[nH]c(=O)n2C)n1C(C)C | 8 | 17 | x
COc1ccc(CS(=O)(=O)/C(Cl)=C(/Cl)C(=O)Nc2ccc(OC)nc2)cc1 | -15 | x | x
COc1ccc(-c2nnc(SCc3c(C)noc3C)n2N)cc1OC | -4 | x | x
Cc1ccc(C)c(Cn2c(=O)n(CCCC(=O)NCc3ccco3)c(=O)c3ccccc32)c1 | x | -2 | x
CCc1cccc(CC)c1NC(=O)C1CC(=O)N(c2ccc3c(c2)OCCO3)C1 (stereo unspecified) | 14 | x | x
N#CC1(C#N)COC23CCCCC2C1(C#N)C(=N)O3 (stereo unspecified) | 107* | x | +
SMILES | RmlC RmlD mix | RT RNaseH block | RmlCD fluor art
O=S(=O)(Nc1nc2ccc(S(=O)(=O)N3CCCC3)cc2s1)c1ccc(F)cc1 | 8 | x | x
CCOC(=O)C1=C(CSc2nc(-c3ccccc3)ccc2C#N)OC(N)=C(C#N)C1c1cccnc1 (stereo unspecified) | 45* | x | +
CCOC(=O)c1c(NC(=O)Cn2nc([N+](=O)[O-])c(Br)c2C)sc2c1CCC(C)C2 (stereo unspecified) | 15 | x | x
O=C1C2C3C=CC(C3)C2C(=O)N1CNc1ccccn1 (stereo unspecified) | 9 | x | x
COc1cc(-c2nnc3sc(-c4ccccn4)nn23)cc(OC)c1OC | x | 9 | x
Cc1cccc(/C=N\NC(=O)c2sccc2-n2cccc2)c1 | 4 | x | x
Nc1cccc(-c2nc3cc(S(=O)(=O)c4ccc5oc(-c6cccc(N)c6)nc5c4)ccc3o2)c1 | 46* | x | +
CCOC(=O)c1c(C)[nH]c(NC(=O)N2CCOCC2)c1C | 8 | 1 | x
CCc1c(C)sc(NC(=O)c2cc(C)on2)c1C#N | -13 | -3 | x
Brc1ccc(-c2cn3cccnc3n2)cc1 | 45* | -10 | +
CCN(CC)C(C)C(=O)NCC1(c2ccccc2)CCOCC1 (stereo unspecified) | 6 | x | x
CCC(=O)Nc1c(OC(=O)CC)ccc2c(C)cc(=O)oc12 | + | -9 | +
CCOC(=O)CSc1nc2ccccc2c(=O)n1-c1ccc(C(=O)NCCOC)cc1 | -9 | x | x
CC(=O)N1CCc2cc(S(=O)(=O)NCCC(=O)NC3CCCc4ccccc43)ccc21 (stereo unspecified) | x | -1 | x
c1ccc2c(c1)oc1c(N3CCN(Cc4ccc5c(c4)OCO5)CC3)ncnc12 | 5 | -9 | x
CCOC(=O)N1CCN(C(=O)c2ccc3nc4ccc(Cl)cc4c(=O)n3c2)CC1 | 48* | -2 | +
C/C=C/Cn1c(SCCCc2ccccc2)nc2c1c(=O)[nH]c(=O)n2C | -6 | -14 | x
CN(C(=O)C1CCOC1)c1nnc(-c2ccccn2)s1 (stereo unspecified) | 27 | 48 | x
COc1ccccc1CCNC(=O)C1CCCO1 (stereo unspecified) | 6 | -9 | x
